According to PubChem BioAssay (NCI):
About 83,000 compounds went through this panel and 20% of them were active in at least one assay; those are over-represented in the sample as a whole.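 Note: values are percent growth. 100 is the growth of untreated cells, values between 100 and 0 indicate rising inhibition; between -100 and 0 indicates cell death.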 Activity calls are given as the source filed them. The calls were made as follows: active = growth percent below 10; inactive = the rest.

Key:
Assay in all cases: NCI-60 one-dose screen, 48 h (100 = growth as untreated, 0 = no growth, -100 = all killed)
Conditions in all cases: 10 µM unless noted
HCT-15 colon = test system: HCT-15 colon
HT29 colon = test system: HT29 colon
SNB-75 CNS = test system: SNB-75 CNS
SNB-19 CNS = test system: SNB-19 CNS
U251 CNS = test system: U251 CNS
PC-3 prostate = test system: PC-3 prostate
SK-MEL-5 melanoma = test system: SK-MEL-5 melanoma
UACC-62 melanoma = test system: UACC-62 melanoma
SK-MEL-28 melanoma = test system: SK-MEL-28 melanoma
EKVX NSCLC = test system: EKVX NSCLC
SN12C renal = test system: SN12C renal
UO-31 renal = test system: UO-31 renal
TK-10 renal = test system: TK-10 renal
ACHN renal = test system: ACHN renal
CAKI-1 renal = test system: CAKI-1 renal
CCRF-CEM leukemia = test system: CCRF-CEM leukemia
MOLT-4 leukemia = test system: MOLT-4 leukemia
SK-MEL-2 melanoma = test system: SK-MEL-2 melanoma
LOX IMVI melanoma = test system: LOX IMVI melanoma
A498 renal = test system: A498 renal

Measured: growth

S=C(NCCNC(=S)[S][Sn]([c]1ccccc1)([c]1ccccc1)[c]1ccccc1)[S][Sn]([c]1ccccc1)([c]1ccccc1)[c]1ccccc1
active: HCT-15 colon -73.8% | HT29 colon -93.1% | SNB-75 CNS -60.8% | SNB-19 CNS -92.8% | U251 CNS -100% | PC-3 prostate -82.5% | SK-MEL-5 melanoma -100% | UACC-62 melanoma -64.1% | SK-MEL-28 melanoma -98.8% | EKVX NSCLC -91.4% | SN12C renal -79.7% | UO-31 renal -100% | TK-10 renal -100% | ACHN renal -100% | CAKI-1 renal -71.3% | CCRF-CEM leukemia -35.3% | MOLT-4 leukemia -32.8%

CC1OC2CC(=O)OC2C2=C1C(=O)c1c(O)cccc1C2=O (stereo unspecified)
inactive: SNB-19 CNS 15.9%
active: HCT-15 colon -76.6% | HT29 colon -51.8% | SNB-75 CNS -100% | U251 CNS -44.8% | PC-3 prostate -35.3% | SK-MEL-5 melanoma -100% | UACC-62 melanoma -89.4% | SK-MEL-28 melanoma -93.5% | SK-MEL-2 melanoma -61.2% | EKVX NSCLC -53.3% | SN12C renal -94.9% | UO-31 renal -90.7% | TK-10 renal -96.2% | ACHN renal -97.4% | CAKI-1 renal -82.5% | CCRF-CEM leukemia 0.534% | MOLT-4 leukemia -7.62%

CNc1ccc(N)cc1
inactive: HCT-15 colon 109% | HT29 colon 107% | SNB-75 CNS 67.3% | SNB-19 CNS 104% | U251 CNS 117% | PC-3 prostate 96.4% | SK-MEL-5 melanoma 101% | UACC-62 melanoma 89.3% | LOX IMVI melanoma 104% | SK-MEL-2 melanoma 120% | EKVX NSCLC 93.7% | SN12C renal 110% | UO-31 renal 98.2% | TK-10 renal 130% | ACHN renal 92.8% | CAKI-1 renal 91.4% | CCRF-CEM leukemia 87.6% | MOLT-4 leukemia 97.6%

COC(=O)[C@@]12OC[C@]34[C@H]([C@@H](O)[C@@H]1O)[C@@]1(C)[C@H](O)C(=O)C=C(C)[C@@H]1C[C@H]3OC(=O)C(OC(C)=O)[C@@H]24 (stereo partly specified)
active: HCT-15 colon -27.3% | HT29 colon 6.8% | SNB-75 CNS -80.1% | SNB-19 CNS -18.8% | U251 CNS -31.4% | PC-3 prostate -51% | SK-MEL-5 melanoma -76.9% | UACC-62 melanoma -88.8% | SK-MEL-28 melanoma -51.5% | SK-MEL-2 melanoma -49.5% | EKVX NSCLC -43.6% | SN12C renal -17.5% | UO-31 renal -35.1% | TK-10 renal -32.7% | ACHN renal -39.2% | CAKI-1 renal -35.9% | A498 renal -49.4% | MOLT-4 leukemia -41.6%
